This note sets out measurements from PubChem BioAssay (NCATS).

Records with an inconclusive call do not appear. Where a call stands in place of a potency, no number is given. The source made the active and inactive calls. Calls come from the whole dose curve; as a rule, active = well fitted curve in the direction sought with a large enough effect; inconclusive = small, poorly fitted or top-dose-only effect, or another doubt; inactive = no such curve, though single readings can be large; an effect the other way counts as inactive or inconclusive.

One test in a line: qHTS to identify inhibitors of the type 1 interferon - major histocompatibility complex class I in skeletal muscle: primary screen against the NCATS LOPAC collection (AID 1347405).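 Note: lytic HiBiT luminescence reporting HLA-B protein level.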 Note: potency is the fitted concentration of half-maximal effect. The settings on record: iHSKM muscle cells, IFN-b-induced MHC-I HiBiT luminescence, 24 h; series mostly up to 45.9 µM. Put shortly: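 After 24 h at 37 C with compounds (7-point, 1:4.3 dilutions, 46 uM top final) plus 4 ng/ml IFN-beta, luminescence from lytic HiBiT detection was measured. HLA-B*08:01 in C25cl48 myoblasts carried an endogenous C-terminal HiBiT tag; medium lacked dexamethasone.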
In general terms: Quantitative high-throughput screening tests each substance at several concentrations.
As for `COc1ccc2[nH]cc(CCN)c2c1`, the Potency entry was “inactive”.
Still for that read-out and setting: in the case of `C[N+](C)(C)CC#CCOC(=O)Nc1cccc(Cl)c1` it was “inactive”; in that of `CC(=O)c1c(O)c(C)c(O)c(Cc2c(O)c3c(c(C(=O)/C=C/c4ccccc4)c2O)OC(C)(C)C=C3)c1O`, “inactive”.
Still for that read-out and setting: the entry for `Oc1ccc2c3c1O[C@H]1c4oc5ccccc5c4C[C@@]4(O)C(C2)N(CC2CC2)CCC314` (stereo partly specified) is “inactive”; for `C[N+]1(C)CCOC(O)(c2ccc(-c3ccc(C4(O)C[N+](C)(C)CCO4)cc3)cc2)C1` (stereo unspecified) it is “inactive”; for `c1ccc2cc(CC3=NCCN3)ccc2c1` it is “inactive”.
Same read-out and setting: the entry for `CCCN(CCC)[C@H]1CCc2c(F)ccc(O)c2C1` is “inactive”; for `N[C@@H](Cn1oc(=O)[nH]c1=O)C(=O)O` it is “inactive”.
Turning to `C[C@H](N)CN1CCc2ccc(Br)cc21`, the Potency entry is “inactive”.
The same measure, in the same setting: in the case of `C[N+](C)(C)CCOC(=O)CBr` it was “inactive”.
Still for that read-out and setting: the entry for `CCCN1CCc2cc(O)cc3c2[C@H]1Cc1ccc(O)c(O)c1-3` is “inactive”; for `C[C@H]1C2Cc3ccc(O)cc3[C@@]1(C)CCN2CC1CC1` it is “inactive”; for `CC(C)(C)OC(=O)NC1[C@H]2CNC[C@@H]12` (stereo partly specified) it is “inactive”.
On the same count and under the same terms, in the case of `CCCN(CCC)C1CCc2cccc(O)c2C1` (stereo unspecified) it was “inactive”; in that of `NC(=O)COc1c(F)cc(SCCNS(=O)(=O)c2ccccc2)cc1F`, “inactive”; in that of `CCOC(=O)c1ncn2c1[C@@H]1CCCN1C(=O)c1cc(OC)ccc1-2`, “inactive”.
In the case of `CC(C)(O)[C@@H]1C2OC(=O)[C@@H]1[C@]1(O)C[C@H]3O[C@]34C(=O)O[C@H]2[C@]14C` (tested in a mixture with another compound), the Potency entry was “inactive”.
Take `CCCN1CC[C@@H]2c3cc(O)ccc3CC[C@@H]21`: the Potency entry was “inactive”.
On the same count and under the same terms, in the case of `OCc1cnc[nH]1` it was “inactive”; in that of `O=C1/C(=C/c2ccccc2)C[C@@]2(O)[C@H]3Cc4ccc(O)c5c4[C@@]2(CCN3CC2CC2)[C@H]1O5`, 2000 nM (active).
Take `NC(N)=NOCC[C@H](N)C(=O)O`: the Potency result is “inactive”.
Consider `Nc1cc2c(ncn2CCOCP(=O)(O)O)c(=O)[nH]1`, for which the Potency result was “inactive”.
The same measure, in the same setting: in the case of `C#CCN[C@H](C)Cc1ccccc1` it was “inactive”; in that of `CCCC[N+]1(C)C2CC(OC(=O)[C@H](CO)c3ccccc3)CC1C1OC12` (stereo partly specified), “inactive”.
Same read-out and setting: in the case of `CC(=O)NBr` it was “inactive”; in that of `c1ccc2c(N3CCNCC3)cccc2c1`, “inactive”.
In the case of `CC(N)Cc1c[nH]c2ccc(OCc3cccs3)cc12` (stereo unspecified), the Potency entry is “inactive”.
Still for that read-out and setting: in the case of `[Cl-].[Cl][Pt].[NH2-].[NH2-].c1ccncc1` it was “inactive”.
Still for that read-out and setting: the entry for `CN(N=O)c1ccc(O)c(O)c1` is “inactive”.
On the same count and under the same terms, the entry for `COC(=O)N1CCN(C(=O)Cc2ccc(Cl)c(Cl)c2)C(CN2CCCC2)C1` (stereo unspecified) is “inactive”; for `C[N+]1(C)CCN(c2ccccc2)CC1` it is “inactive”.
Regarding `C[N+](C)(C)CC#CCN1CCCC1=O`, the Potency result is “inactive”.
`NC(CCCCCP(=O)(O)O)C(=O)O` (stereo unspecified): the Potency entry is “inactive”.
The same measure, in the same setting: in the case of `O=C(NC1CN2CCC1CC2)c1cc2ccoc2cn1` (stereo unspecified) it was “inactive”.
On the same count and under the same terms, in the case of `Clc1ccc(N2CC3CCC(C2)N3)nn1` it was “inactive”; in that of `O=c1ccc2[nH]cc(C3=CCNCC3)c2[nH]1`, “inactive”.
Still for that read-out and setting: in the case of `NC(C(=O)O)c1cc(=O)[nH]o1` (stereo unspecified) it was “inactive”.
Consider `O=S1(=O)N(CCN2CC=C(c3c[nH]c4cc(F)ccc34)CC2)c2cccc3c2N1CCC3`, for which the Potency entry was “inactive”.

A further test is described as follows: qHTS for inhibitors of adenylyl cyclases using a fission yeast platform: a pilot screen against the NCATS LOPAC library (AID 1347410). The settings on record: S. pombe CHP2027, fbp1-GFP fluorescence, 18 h; series mostly up to 57.5 µM. Put shortly:
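Inhibition of GNAS-stimulated AC9 activity in S. pombe was inferred from derepression of a PKA-repressed fbp1-GFP reporter, measured as cytometric fluorescence after 18 h at 30C with compounds at up to 57 µM.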
On to `COc1ccc2[nH]cc(CCN)c2c1`, for which the call was inactive.
The same measure, in the same setting: in the case of `C[N+](C)(C)CC#CCOC(=O)Nc1cccc(Cl)c1` it was “inactive”.
As for `CC(=O)c1c(O)c(C)c(O)c(Cc2c(O)c3c(c(C(=O)/C=C/c4ccccc4)c2O)OC(C)(C)C=C3)c1O`, the outcome was inactive.
On the same count and under the same terms, in the case of `Oc1ccc2c3c1O[C@H]1c4oc5ccccc5c4C[C@@]4(O)C(C2)N(CC2CC2)CCC314` (stereo partly specified) it was “inactive”; in that of `C[N+]1(C)CCOC(O)(c2ccc(-c3ccc(C4(O)C[N+](C)(C)CCO4)cc3)cc2)C1` (stereo unspecified), “inactive”; in that of `c1ccc2cc(CC3=NCCN3)ccc2c1`, “inactive”.
Consider `CCCN(CCC)[C@H]1CCc2c(F)ccc(O)c2C1`, for which the molecule was classed as inactive.
Consider `N[C@@H](Cn1oc(=O)[nH]c1=O)C(=O)O`, for which the call was inactive.
The same measure, in the same setting: the entry for `C[C@H](N)CN1CCc2ccc(Br)cc21` is “inactive”.
On the same count and under the same terms, in the case of `C[N+](C)(C)CCOC(=O)CBr` it was “inactive”.
As to `CCCN1CCc2cc(O)cc3c2[C@H]1Cc1ccc(O)c(O)c1-3`, the molecule was called inactive.
Same read-out and setting: in the case of `C[C@H]1C2Cc3ccc(O)cc3[C@@]1(C)CCN2CC1CC1` it was “inactive”.
Still for that read-out and setting: in the case of `CC(C)(C)OC(=O)NC1[C@H]2CNC[C@@H]12` (stereo partly specified) it was “inactive”; in that of `CCCN(CCC)C1CCc2cccc(O)c2C1` (stereo unspecified), “inactive”; in that of `NC(=O)COc1c(F)cc(SCCNS(=O)(=O)c2ccccc2)cc1F`, “inactive”.
Same read-out and setting: in the case of `CCOC(=O)c1ncn2c1[C@@H]1CCCN1C(=O)c1cc(OC)ccc1-2` it was “inactive”.
For `CC(C)(O)[C@@H]1C2OC(=O)[C@@H]1[C@]1(O)C[C@H]3O[C@]34C(=O)O[C@H]2[C@]14C` (tested in a mixture with another compound), the result was inactive.
On the same count and under the same terms, in the case of `CCCN1CC[C@@H]2c3cc(O)ccc3CC[C@@H]21` it was “inactive”; in that of `OCc1cnc[nH]1`, “inactive”; in that of `O=C1/C(=C/c2ccccc2)C[C@@]2(O)[C@H]3Cc4ccc(O)c5c4[C@@]2(CCN3CC2CC2)[C@H]1O5`, “inactive”.
Same read-out and setting: in the case of `NC(N)=NOCC[C@H](N)C(=O)O` it was “inactive”; in that of `Nc1cc2c(ncn2CCOCP(=O)(O)O)c(=O)[nH]1`, “inactive”.
Same read-out and setting: in the case of `C#CCN[C@H](C)Cc1ccccc1` it was “inactive”; in that of `CCCC[N+]1(C)C2CC(OC(=O)[C@H](CO)c3ccccc3)CC1C1OC12` (stereo partly specified), “inactive”.
In the case of `CC(=O)NBr`, the molecule was classed as inactive.
Consider `c1ccc2c(N3CCNCC3)cccc2c1`, for which the outcome was inactive.
On the same count and under the same terms, the entry for `CC(N)Cc1c[nH]c2ccc(OCc3cccs3)cc12` (stereo unspecified) is “inactive”.
The same measure, in the same setting: in the case of `[Cl-].[Cl][Pt].[NH2-].[NH2-].c1ccncc1` it was “inactive”; in that of `CN(N=O)c1ccc(O)c(O)c1`, “inactive”; in that of `COC(=O)N1CCN(C(=O)Cc2ccc(Cl)c(Cl)c2)C(CN2CCCC2)C1` (stereo unspecified), “inactive”.
Still for that read-out and setting: in the case of `C[N+]1(C)CCN(c2ccccc2)CC1` it was “inactive”.
On to `C[N+](C)(C)CC#CCN1CCCC1=O`, for which the molecule was classed as inactive.
The same measure, in the same setting: the entry for `NC(CCCCCP(=O)(O)O)C(=O)O` (stereo unspecified) is “inactive”; for `O=C(NC1CN2CCC1CC2)c1cc2ccoc2cn1` (stereo unspecified) it is “inactive”; for `Clc1ccc(N2CC3CCC(C2)N3)nn1` it is “inactive”.
Still for that read-out and setting: in the case of `O=c1ccc2[nH]cc(C3=CCNCC3)c2[nH]1` it was “inactive”; in that of `NC(C(=O)O)c1cc(=O)[nH]o1` (stereo unspecified), “inactive”; in that of `O=S1(=O)N(CCN2CC=C(c3c[nH]c4cc(F)ccc34)CC2)c2cccc3c2N1CCC3`, “inactive”.
